“And” between values parts separate entries of the source, which are not always exact repeats. Equal entries are not always repeated. Some structures have more than one record in an assay (separate samples or runs), and their calls can disagree. The source made the active and inactive calls. Rule for the calls: active = hit-call score of the fitted dose curve at least 0.9, where 1 is the maximum; inactive = score below 0.9.
What was measured:
[1] = read-out: Human Leukocyte Antigen - DR isotype (HLADR), HLA-DRA (gene 3122); assay: BSK_BE3C_HLADR: BioMAP Diversity Plus: BE3C Assay for Human Leukocyte Antigen - DR isotype (HLADR) Biomarker Activity (AID 2283032); conditions: primary human bronchial epithelial cells; actives raise or lower the signal
How it was run: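 Signal came from an ELISA for HLA-DR in human bronchial epithelial primary cells harvested 24 h after treatment; gain- and loss-of-signal fitting used DMSO controls as reference.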

[2] = read-out: Vascular cell adhesion molecule 1 (VCAM1), VCAM1 (gene 7412); assay: BSK_4H_VCAM1: BioMAP Diversity Plus: 4H Assay for Vascular cell adhesion molecule 1 (VCAM1) Biomarker Activity (AID 2283033); conditions: primary human endothelial cells (HUVEC); actives raise or lower the signal
How it was run: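 Endpoint derived from bidirectional fitting against DMSO controls of VCAM-1 ELISA signal in umbilical vein endothelial cells sampled at 24 h following treatment.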

[3] = read-out: Interferon-gamma inducible Protein 10 (IP10), CXCL10 (gene 3627); assay: BSK_BE3C_IP10: BioMAP Diversity Plus: BE3C Assay for Interferon-gamma inducible Protein 10 (IP10) Biomarker Activity (AID 2283034); conditions: primary human bronchial epithelial cells; actives raise or lower the signal
How it was run: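 Using primary human bronchial epithelial cultures, the assay captures IP-10 by ELISA one day (24 h) after exposure. Parallel SRB staining of total protein flags overt cytotoxicity. Fits run bidirectionally relative to DMSO.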

[4] = read-out: Monokine induced gamma interferon (MIG), CXCL9 (gene 4283); assay: BSK_BE3C_MIG: BioMAP Diversity Plus: BE3C Assay for Monokine induced gamma interferon (MIG) Biomarker Activity (AID 2283035); conditions: primary human bronchial epithelial cells; actives raise or lower the signal;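 note: MIG protein measured by ELISA in BE3C cultures after 24 h of dosing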
How it was run: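 ELISA read-out of MIG in human lung bronchial epithelial primary cultures, 24 h post-dosing. Bidirectional curve fit vs DMSO baseline.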

[5] = read-out: Transforming growth factor beta 1 (TGFb1), TGFB1 (gene 7040); assay: BSK_BE3C_TGFb1: BioMAP Diversity Plus: BE3C Assay for Transforming growth factor beta 1 (TGFb1) Biomarker Activity (AID 2283036); conditions: primary human bronchial epithelial cells; actives raise or lower the signal
How it was run: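 In this human primary bronchial epithelial system, an ELISA quantified TGF-b1 one day after dosing. Endpoint changes in either direction were fitted relative to DMSO.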

[6] = read-out: Plasminogen activator inhibitor-1 (PAI1), SERPINE1 (gene 5054); assay: BSK_BE3C_PAI1: BioMAP Diversity Plus: BE3C Assay for Plasminogen activator inhibitor-1 (PAI1) Biomarker Activity (AID 2283037); conditions: primary human bronchial epithelial cells; actives raise or lower the signal
How it was run: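 PAI-1 biomarker levels in treated human bronchial epithelial cells are determined by ELISA at 24 h. Both increases and decreases relative to DMSO are fitted.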

[7] = read-out: Urokinase-type plasminogen activator receptor (uPAR), PLAUR (gene 5329); assay: BSK_BE3C_uPAR: BioMAP Diversity Plus: BE3C Assay for Urokinase-type plasminogen activator receptor (uPAR) Biomarker Activity (AID 2283039); conditions: primary human bronchial epithelial cells; actives raise or lower the signal;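 note: uPAR protein level measured by ELISA on the cells; cells exposed to compound for one day before measurement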
How it was run: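 A uPAR ELISA serves as the readout, taken 24 h after treating primary human bronchial epithelial cells. Responses in either direction are fitted against DMSO, which defines baseline activity.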

[8] = read-out: Interleukin-6 (IL6), IL6 (gene 3569); assay: BSK_CASM3C_IL6: BioMAP Diversity Plus: CASM3C Assay for Interleukin-6 (IL6) Biomarker Activity for (AID 2283040); conditions: primary human coronary artery smooth muscle cells; actives raise or lower the signal
[9] = read-out: Tissue plasminogen activator (tPA), PLAT (gene 5327); assay: BSK_BE3C_tPA: BioMAP Diversity Plus: BE3C Assay for Tissue plasminogen activator (tPA) Biomarker Activity (AID 2283041); conditions: primary human bronchial epithelial cells; actives raise or lower the signal
How it was run: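 Bidirectional curve fitting relative to DMSO defined activity, with tPA detected by ELISA in chemically treated human bronchial epithelial primary cells at 24 hours.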

[10] = read-out: Interleukin-8 (IL8), CXCL8 (gene 3576); assay: BSK_CASM3C_IL8: BioMAP Diversity Plus: CASM3C Assay for Interleukin-8 (IL8) Biomarker Activity (AID 2283042); conditions: primary human coronary artery smooth muscle cells; actives raise or lower the signal;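 note: IL-8 protein level quantified by ELISA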
[11] = read-out: Human Leukocyte Antigen - DR isotype (HLADR), HLA-DRA (gene 3122); assay: BSK_CASM3C_HLADR: BioMAP Diversity Plus: CASM3C Assay for Human Leukocyte Antigen - DR isotype (HLADR) Biomarker Activity (AID 2283043); conditions: primary human coronary artery smooth muscle cells; actives raise or lower the signal;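 note: cell-surface HLA-DR protein level quantified by ELISA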
[12] = read-out: Macrophage colony-stimulating factor (MCSF), CSF1 (gene 1435); assay: BSK_CASM3C_MCSF: BioMAP Diversity Plus: CASM3C Assay for Macrophage colony-stimulating factor (MCSF) Biomarker Activity (AID 2283044); conditions: primary human coronary artery smooth muscle cells; actives raise or lower the signal;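 note: M-CSF protein amount quantified by ELISA after 24 h exposure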
[13] = read-out: Low-density lipoprotein receptor (LDLR), LDLR (gene 3949); assay: BSK_CASM3C_LDLR: BioMAP Diversity Plus: CASM3C Assay for Low-density lipoprotein receptor (LDLR) Biomarker Activity (AID 2283045); conditions: primary human coronary artery smooth muscle cells; actives raise or lower the signal;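 note: LDLR protein level on the cell surface quantified by ELISA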
[14] = read-out: Monocyte Chemoattractant Protein-1 (MCP1), CCL2 (gene 6347); assay: BSK_CASM3C_MCP1: BioMAP Diversity Plus: CASM3C Assay for Monocyte Chemoattractant Protein-1 (MCP1) Biomarker Activity (AID 2283046); conditions: primary human coronary artery smooth muscle cells; actives raise or lower the signal;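 note: MCP-1 level quantified by ELISA 24 h after dosing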
[15] = BSK_CASM3C_Proliferation: Cell Proliferation Assessment in the BioMAP Diversity Plus: CASM3C Assay (AID 2283047); conditions: primary human coronary artery smooth muscle cells;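 note: sulforhodamine B total protein stain as relative cell number at 560 nm; sub-confluent cells exposed 48 h before staining; fitted both ways against DMSO so gain or loss of cell number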
[16] = read-out: Monokine induced gamma interferon (MIG), CXCL9 (gene 4283); assay: BSK_CASM3C_MIG: BioMAP Diversity Plus: CASM3C Assay for Monokine induced gamma interferon (MIG) Biomarker Activity (AID 2283048); conditions: primary human coronary artery smooth muscle cells; actives raise or lower the signal;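 note: MIG protein level measured by ELISA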
[17] = read-out: serum amyloid A (SAA), SAA1 (gene 6288); assay: BSK_CASM3C_SAA: BioMAP Diversity Plus: CASM3C Assay for serum amyloid A (SAA) Biomarker Activity (AID 2283049); conditions: primary human coronary artery smooth muscle cells; actives raise or lower the signal;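 note: SAA protein level quantified by ELISA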
[18] = BSK_CASM3C_SRB: Viability Assessment in the BioMAP Diversity Plus: CASM3C Assay (AID 2283050); conditions: primary human coronary artery smooth muscle cells;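 note: cells exposed to compound for 24 h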
[19] = read-out: Thrombomodulin, THBD (gene 7056); assay: BSK_CASM3C_Thrombomodulin: BioMAP Diversity Plus: CASM3C Assay for Thrombomodulin Biomarker Activity (AID 2283051); conditions: primary human coronary artery smooth muscle cells; actives raise or lower the signal;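 note: thrombomodulin protein level measured by ELISA 24 h after dosing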
[20] = read-out: urokinase plasminogen activator (uPA), PLAU (gene 5328); assay: BSK_BE3C_uPA: BioMAP Diversity Plus: BE3C Assay for urokinase plasminogen activator (uPA) Biomarker Activity (AID 2283038); conditions: primary human bronchial epithelial cells; actives raise or lower the signal;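 note: uPA protein level quantified by ELISA in cell cultures; uPA read one day after compound addition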
How it was run: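 Primary human bronchial epithelial cells, uPA measured by ELISA 24 h after dosing. Bidirectional change relative to DMSO; cytotoxicity checked in parallel cultures by sulforhodamine B total-protein staining.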

Measured: AC50

c1ccc(Oc2ccccc2)cc1
active: [2] 28.8 µM
not listed: [20]
inactive: all other assays above

CN(C)C(=O)Nc1ccc(Oc2ccc(Cl)cc2)cc1
active: [5] 3.97 µM | [8] 42.7 nM | [9] 4.19 µM
inactive: all other assays above

Cc1cc(CCC(=O)OCCOCCOCCOC(=O)CCc2cc(C)c(O)c(C(C)(C)C)c2)cc(C(C)(C)C)c1O
active: [3] 10.1 µM | [5] 17.8 µM
not listed: [20]
inactive: all other assays above

CC1(C)CCC[C@]2(C)[C@H]3CCO[C@]3(C)CC[C@@H]12
active: [1] 23.9 µM and 28.6 µM | [2] 30.4 µM | [6] 36.4 µM | [8] 31.5 µM and 16.6 µM | [9] 23 µM and 20 µM | [10] 33 µM | [11] 34.9 µM and 32.9 µM | [12] 20 µM | [14] 33.4 µM and 33.3 µM | [15] 36.3 µM and 36.8 µM | [16] 30.4 µM and 31.2 µM | [17] 34.2 µM and 31.3 µM | [18] 34.5 µM and 35.3 µM
inactive: [2] | [3] | [4] | [6] | [7] | [10] | [12] | [13] | [19]

O=C1OC2(c3ccccc31)c1ccc(O)c(Br)c1Oc1c2ccc(O)c1Br
active: [1] 10.3 µM | [2] 20 µM | [5] 3.97 µM | [9] 20 µM
not listed: [20]
inactive: all other assays above

— PubChem BioAssay (EPA / NIEHS)
